Shown are actives, neighbours in structure and some others; about 1.2% of the full set was active somewhere.
HTT cytoprotect – cytoprotection in Huntington HTT-Q103 PC12 cell model; PC12 HTT-Q103 induced, cytoprotection, ATP luminescence, 40 h; Potency, µM (titrated, usually from 56.4 µM), inactives show cytoprotection (ATP increase), usual class: activators; 0.14% of 230,000 active; AID 1471; further: potency means the concentration at half of the fitted maximal effect; % of control where 0% means no effect; nearly all actives have a fitted effect of over 45% in size
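Huntington model: PC12 line, ecdysone-inducible HTTQ103 exon1–GFP, tebufenozide 100 nM. Test articles in a dose series. Endpoint luminescence from cellular ATP.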
HttQ103 aggreg – reduces HttQ103-GFP aggregates in PC12 cells | PC12 HttQ103-GFP aggregates, Acumen cytometry, 40 h | Potency, µM (top dose mostly 46.1 µM), inactives show at the top dose activity change, negative = inhibition, actives largely listed as inhibitors | 1.1% of 220,000 active | AID 1688; further: potency means the concentration at half of the fitted maximal effect; on the % scale 0 is the no-effect control and ±100 the full control effect; nearly all actives have a fitted effect of over 60% in size
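Multiplexed with ATP-based cell death, this channel scores GFP aggregates in PC12 cells expressing inducible HTTex1-Q103-GFP. Induction used 100 nM tebufenozide; compounds were tested in concentration series.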
GLA inh pH 4.5 – alpha-galactosidase A (human) inhibition, pH 4.5 | P06280 | purified enzyme, 4-MU-alpha-Gal fluorescence, pH 4.5 | activity change, negative = inhibition, % at 105 µM | 230,000 tested, under 10 active | AID 1467;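 further: 0% = full activity with enzyme and -100% = basal without enzyme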
Target sequence (P06280 whole entry, looked up): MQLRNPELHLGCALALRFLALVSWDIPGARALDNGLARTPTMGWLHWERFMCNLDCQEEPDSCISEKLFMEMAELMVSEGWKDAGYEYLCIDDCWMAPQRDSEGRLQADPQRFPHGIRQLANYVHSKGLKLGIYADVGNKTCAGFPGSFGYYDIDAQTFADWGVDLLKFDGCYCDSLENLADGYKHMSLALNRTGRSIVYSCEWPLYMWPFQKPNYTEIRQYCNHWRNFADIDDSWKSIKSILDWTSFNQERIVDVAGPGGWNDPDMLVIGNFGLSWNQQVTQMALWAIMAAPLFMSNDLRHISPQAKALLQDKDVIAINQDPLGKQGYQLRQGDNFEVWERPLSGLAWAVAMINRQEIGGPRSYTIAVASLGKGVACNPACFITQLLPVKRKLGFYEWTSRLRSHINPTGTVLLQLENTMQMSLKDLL
aGal spleen mod – inhibits or activates alpha-galactosidase in human spleen homogenate. AID 2107. human spleen homogenate, 4MU-alpha-Gal fluorescence, 40 min. 0.008% of 240,000 active. Potency, µM (doses to about 80 µM), for the others: at the top dose activity change, negative = inhibition, actives largely listed as inhibitors;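 further: potency means the concentration at half of the fitted maximal effect; 0% = enzyme with vehicle and -100% = no enzyme basal signal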
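Inhibition or activation of alpha-galactosidase in human spleen homogenate is scored by 4-MU fluorescence after 40 min at 37C, pH 5.0, with 1 mM substrate. AC50s come from concentration-response fitted to the Hill equation.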
PKM2 activator – activators of human pyruvate kinase M2 | purified PKM2, Kinase-Glo ATP luminescence, activation; response scale: 0% is enzyme alone, no compound | Potency, µM (titrated, usually from 57.5 µM), inactives show at the top dose activation, hits mostly activators | 0.34% of 260,000 active; further: potency means the concentration at half of the fitted maximal effect; on the % scale 0 is the no-effect control and ±100 the full control effect; nearly all actives have a fitted effect of over 55% in size
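ATP formation by purified human PK-M2, quantified via coupled luciferase luminescence after 1 h at room temperature with 0.1 mM ADP and 0.5 mM PEP final.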
Starred values were filed as active, the others as inactive; u = inconclusive; x = no result given; [ ] = remark or other dose. The call rests on the fitted dose curve; in most records, active means well fitted curve in the direction sought with a large enough effect; inconclusive means small, poorly fitted or top-dose-only effect, or another doubt; inactive means no such curve, though single readings can be large; an effect the other way counts as inactive or inconclusive.

SMILES	HTT cytoprotect	HttQ103 aggreg	GLA inh pH 4.5	aGal spleen mod	PKM2 activator
CC(=O)CCc1oc2c([N+](=O)[O-])cccc2c1-c1ccc(C)o1	-13%[10 µM]	3%[9.22 µM]	-2	-3%	10µM*
COCOc1c2c(c(OCOC)c3c(OCOC)cccc13)/C(=N/N[S+](=O)([O-])c1ccc(C)cc1)C1=C2CCCC1	13%	x	1	-5%	x
COc1ccc(Br)cc1-c1noc(-c2ccccc2F)n1	-25%	4µM*	1	-15%	-1%
COC(=O)NC(c1ccc2ccccc2c1)C(C(C)=O)C(=O)OC (configuration not stated)	-11%[10 µM]	x	x	5%[17.5 µM]	x
N#CCCCS(=O)(=O)c1nnnn1-c1ccc(F)cc1Br	7.1µM*	x	1	-4%	x
CS(=O)c1ccc(-c2nc(-c3ccc(F)cc3)c(-c3ccncc3)[nH]2)cc1 (configuration not stated)	-17%	x	2	11%	x
O=C(CSCc1nc2ccccc2[nH]1)N1CCN(c2ccc(F)cc2)CC1	-21%	u	-3	-4%	21%
CCOC(=O)/C(C#N)=C1/C=C(C)NC(c2ccccc2O)=N1	-16%[10 µM]	11µM*	-2	-9%	-10%
NC(=O)C1CCN(CC(=O)Nc2ccccn2)CC1	0%	2.2µM*	3	2%	-2%
Cc1ccc([C@@H](O)c2cnc(C)n2Cc2ccccc2)cc1	20%[10 µM]	x	x	x	x
Cc1cc(C)n(-c2nc3nonc3nc2-n2nc(C)cc2C)n1	-8%[10 µM]	0%	-2	2%	2%
Cc1cccn(Cc2c(F)cccc2Cl)c1=O	4%[10 µM]	1%[9.22 µM]	-4	3%	32µM*
Cc1noc(C)c1-c1cncnc1Nc1ccccc1	8%	x	x	8%	x
COc1ccc(NS(=O)(=O)c2ccc(OC)c3ccccc23)cn1	-23%	18µM*	-8	-12%	-6%
Cc1ccc(N[C@H](c2ccccc2)c2ccc3cccnc3c2O)cc1	-6%[10 µM]	x	x	x	x
O=C(Nc1ccc(C(F)(F)F)cc1Cl)c1ccc(Cn2cc(Br)cn2)o1	-22%	3%	-5	1%	28µM*
CCC(=C(CC)c1ccc(O)cc1)c1ccc(O)cc1	9%[40.3 µM]	x	-2	-13%[29.1 µM]	x
CCc1ccc(S(=O)(=O)/N=C2\C=CC(=O)c3ccccc32)cc1	-15%	u	2	1%	26%
CCN1C(=O)c2cccc3c(S(=O)(=O)Nc4nc(C)cs4)ccc1c23	-27%[0.074 µM]	17%	2	9%	4µM*
C=C1CCC(O)C/C1=C/C=C1\CCC[C@]2(C)[C@@H]([C@H](C)/C=C/[C@H](C)C(C)C)CC[C@@H]12 (some centres not stated)	11%	4%	x	x	x
O=C(CSCc1nc2ccccc2[nH]1)N1CCN(c2cccc(Cl)c2)CC1	-32%	25µM*	-3	1%	u
CCOC(=O)c1c(-c2ccco2)csc1NC(=O)CSc1nnc(N)s1	-19%	16%	8	4%	13µM*
O=C(CN1CCOCC1)n1c2c(c3ccccc31)CCCC2	6%	-3%	5	6%	-1%
COc1cc2c(C#N)c(N3CCN(c4ccccc4OC)CC3)nc(N)c2c(N)n1	13%[10 µM]	11µM*	-19	9%	0%
O=[N+]([O-])c1ccc(Cl)cc1Cl	0%	x	x	3%	x
SMILES	HTT cytoprotect	HttQ103 aggreg	GLA inh pH 4.5	aGal spleen mod	PKM2 activator
CCCCN1/C(=C/c2ccc3ccccc3[n+]2CC)Sc2ccccc21	-59%[10 µM]	2.5µM*	6	-14%	-37%
CC(C)Cn1nnnc1S(=O)(=O)Cc1ccccc1	-26%	x	-10	-3%	x
Cn1c(CSc2nc3ccc(Br)cc3[nH]2)nc2ccccc21	-20%	-21%	-1	11%	-4%
COc1ccccc1-c1nnc(SC(C(=O)c2c[nH]c3ccccc23)c2ccccc2)n1C (configuration not stated)	4.5µM*	2.8µM*	-14	5%	-19%
CN(C)c1ccc(-c2cncnc2NCc2ccccc2)cc1	-6%	x	-10	14%	x
CC(C)CCn1c(-c2nonc2N)nc2ccccc21	-3%[10 µM]	11µM*	-3	4%	1%
COc1ccc(NC(=O)N2CC[C@@]3(CCCN(C(=O)c4ccncc4)C3)C2)cc1	2.2µM*	x	x	-13%	x
COc1ccccc1CN1CC[C@@]2(CCCN(C(=O)c3cccc(F)c3)C2)C1	18%	x	x	0%	x
Cc1ccc(C)c(N2CCN(C(=O)Nc3ccc4c(c3)N(C)C(=O)CS4)CC2)c1	-52%	22µM*	-4	0%	-1%
O=C1C(=O)c2ccc(-c3ccccc3)cc2-c2ccccc21	-97%[10 µM]	4.5µM*	4	1%	-3%
Cc1ccc(OCc2nnc(SCC(=O)N3CCOCC3)n2C)cc1	13µM*	4%	-10	-6%	-20%
O=C1CCCc2nc(N3CCN(Cc4ccccc4)CC3)ncc21	-22%	11µM*	6	3%	0%
CC(NNC(=O)c1ccccc1)c1ccccc1 (configuration not stated)	-6%	42%	x	x	x
O[C@@H]1CC[C@H]2Cc3ccccc3N=C21	-14%	x	x	x	x
O=C(O)c1ccccc1NS(=O)(=O)c1cccc(-n2sc3ccccc3c2=O)c1	x	x	x	x	2.5µM*
Cc1nn(Cc2ccc(Cl)c(Cl)c2)c(C)c1NC(=O)c1cc(CC(C)C)on1	15%	10µM*	-11	4%	0%
CC(=O)OCC(NC(=O)C(Cc1ccccc1)NC(=O)OC(C)(C)C)C1OC(n2cc(F)c(=O)[nH]c2=O)C(OC(C)=O)C1OC(C)=O (configuration not stated)	x	x	x	10%	x
CCCC[C@H]1CCCO[C@@](C(=O)NCCN2CCOCC2)(C(F)(F)F)C1	x	x	x	8%	x
CC1(C)CC(N2CCCC2)=CC(=[N+]2CCCCCC2)C1	-65%	2µM*	2	6%	12%
Cc1cccc(-c2nc(CSCC(=O)N3CCN(Cc4ccc5c(c4)OCO5)CC3)c(C)o2)c1	-1%[10 µM]	10µM*	-4	-6%	1%
CCCS(=O)(=O)N1CCC(C(=O)NCCCN(CC)c2cccc(C)c2)CC1	x	32µM*	-2	-2%	0%
Cn1c(OCc2cccnc2)nc2c1c(=O)n(Cc1ccc(Br)cc1)c(=O)n2C	-52%	-5%	5	12%	20µM*

Bioassay records as filed in PubChem BioAssay.
